Sampled rows, rich in hits. Any-hit rate of the full collection: about 3.9%.
Anthrax LF inh2 – inhibitors of Bacillus anthracis lethal factor protease | multiplex microsphere protease cleavage assay, LF | P15917 | AID 588501 | actives 0.12% (n = 360,000) | inhibition, % at 10 µM; also: plate controls were buffer without enzyme for full effect and enzyme alone for no effect
Target sequence (P15917 whole entry, looked up): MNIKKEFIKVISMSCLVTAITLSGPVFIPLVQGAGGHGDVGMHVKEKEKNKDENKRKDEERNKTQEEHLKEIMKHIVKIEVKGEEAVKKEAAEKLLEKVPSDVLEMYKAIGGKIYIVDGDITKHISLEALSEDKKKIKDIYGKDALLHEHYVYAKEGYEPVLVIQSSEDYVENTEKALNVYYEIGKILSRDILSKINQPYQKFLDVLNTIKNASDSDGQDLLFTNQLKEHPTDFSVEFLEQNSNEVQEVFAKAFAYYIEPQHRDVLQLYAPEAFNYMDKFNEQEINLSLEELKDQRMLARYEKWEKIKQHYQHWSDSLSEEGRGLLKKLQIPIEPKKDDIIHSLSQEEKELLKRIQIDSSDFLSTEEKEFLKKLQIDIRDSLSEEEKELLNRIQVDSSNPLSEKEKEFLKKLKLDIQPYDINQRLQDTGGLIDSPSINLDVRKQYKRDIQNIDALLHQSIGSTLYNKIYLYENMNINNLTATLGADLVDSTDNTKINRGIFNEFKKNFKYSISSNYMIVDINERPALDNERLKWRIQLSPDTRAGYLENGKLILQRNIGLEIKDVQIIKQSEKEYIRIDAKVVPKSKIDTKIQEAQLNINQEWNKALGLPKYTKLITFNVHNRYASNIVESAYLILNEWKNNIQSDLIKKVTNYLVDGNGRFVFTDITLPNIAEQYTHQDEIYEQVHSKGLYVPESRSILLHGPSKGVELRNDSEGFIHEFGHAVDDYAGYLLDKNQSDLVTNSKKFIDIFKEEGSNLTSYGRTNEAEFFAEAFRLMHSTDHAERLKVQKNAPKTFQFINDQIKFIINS
BoNT A protease – BoNT A light chain protease inhibition; actives 0.17% (n = 360,000); inhibition, % at 10 µM; multiplex microsphere protease substrate cleavage, flow cytometry; also: plate controls were buffer without enzyme for full effect and enzyme alone for no effect
VHR inh abs – inhibitors of human VHR1 phosphatase (DUSP3). inhibition, % at 13.3 µM. recombinant VHR phosphatase, pNPP absorbance. actives 0.52% (n = 290,000). P51452; in the data active = inhibition above about 50%
3CLpro inhibitor – SARS-CoV 3CLpro protease inhibition; P0C6X7; AID 1706; recombinant SARS-CoV 3CLpro, quenched FRET peptide cleavage; inhibition, % at 6 µM; actives 0.14% (n = 290,000); in the data active = inhibition above about 12%
BoNT F protease – BoNT F light chain protease inhibition; Multiplex microsphere protease cleavage assay, flow cytometry; inhibition, % at 10 µM; actives 0.22% (n = 360,000); in the data active = inhibition above about 35%, passing the limit was not always enough; inconclusive = no clear call, values can overlap the other calls; also: plate controls were buffer without enzyme for full effect and enzyme alone for no effect
Bead autofluor – counter-screen for toxin protease inhibitors: compound fluorescence. fluorescence intensity (concentration not given with the values). actives 3.1% (n = 360,000). compound autofluorescence counterscreen, microsphere flow cytometry; hits give high values; in the data active = fluorescence intensity above about 16000; inconclusive = no clear call, values can overlap the other calls
Active calls of the source: *; u = inconclusive; x = not tested or not shown. Rule as the data show it, unless noted: active = inhibition above about 30%; inconclusive = no clear call, values can overlap the other calls; inactive = below that.

SMILES	Anthrax LF inh2	BoNT A protease	VHR inh abs	3CLpro inhibitor	BoNT F protease	Bead autofluor
CCOC(=O)c1cn2nc(-c3ccc(OCC)cc3)cc2nc1C1CCN(C(=O)OC(C)(C)C)CC1	-4.0	-0.1	7.6	5.2	-2.8	9697
NC(=O)CC(NC(=O)Cc1cccc2ccccc12)c1ccc(N2CCN(c3ccccn3)CC2)c([N+](=O)[O-])c1 (stereo not given)	-4.4	0.6	-10.5	3.3	-5.1	3591
c1ccc2sc(NC3=NCN(C4CCCCC4)CN3)nc2c1	-6.5	-0.7	17.4	3.4	2.0	9927
CCCCOC(=O)Nc1ccc(N2CCOCC2)cc1	-5.5	u	8.8	-6.1	-4.9	20906*
C/C(=N\S(=O)(=O)c1ccc(C)cc1)N1CCN(S(=O)(=O)c2ccccc2)C1C(C)C (stereo not given)	3.4	1.0	-16.4	5.2	1.9	22111*
CN(C)S(=O)(=O)N1CCN(S(=O)(=O)N(C)C)CC1	-6.1	-0.5	11.6	3.7	-2.4	6453
O=C(CCNc1n[nH]c(=O)[nH]c1=O)N1CCOCC1	-1.0	u	-7.7	-0.1	0.5	22002*
COCCn1cnc2c(c1=O)c1nc3ccccc3nc1n2/N=C/c1ccc(OC)c(OC)c1	-12.4	u	8.8	1.6	u	3798
Cn1c(-c2ccc3c(c2)OCO3)cnc1NCc1cccc(Cl)c1	-0.1	0.6	1.5	-3.4	8.6	9450
COc1ccc(-n2c(O)c(C(C)=NCCN3CCNCC3)c(=O)[nH]c2=O)cc1	0.7	3.2	10.7	-1.2	6.0	22171*
Cc1nc(-c2cccs2)ccc1C(=O)O	-3.5	0.7	23.3	0.9	-1.8	4068
CCc1ccc(CCC(=O)Nc2sc(C)c(C)c2C(=O)OC)o1	-4.9	-1.0	18.7	3.3	-3.0	21036*
CC(C)C(=O)N1CCN(c2ccc([N+](=O)[O-])c(NC(C)c3ccccc3)c2)CC1 (stereo not given)	-7.8	-1.4	1.2	3.0	-16.3	8098
O=C(NCCCCCCNC(=O)c1ccc(Br)s1)c1ccc(Br)s1	-0.4	0.4	9.4	-0.6	-0.5	23002*
CSc1ccccc1NC(=O)c1c(C)noc1C	-1.1	-5.1	13.4	-3.1	-5.6	22017*
CCC(/C=C1\Sc2ccc(OC)cc2N1CC)=C\c1sc2ccc(OC)cc2[n+]1CCCS(=O)(=O)[O-]	48.0*	100.5*	6.7	3.1	15.7	1738
Cc1cc(C)nc(SCC(=O)Nc2ccc(S(=O)(=O)N3CCCCC3)cc2)n1	-0.9	0.9	7.8	-3.9	1.2	16364*
O=C(NCCOC(=O)c1ccccc1C(=O)OCCNC(=O)c1cccnc1)c1cccnc1	-11.9	6.3	37.4	3.2	11.4	19258*
CC1CN(C(=O)CSc2nnc(-c3cccs3)n2N)CC(C)O1 (stereo not given)	-2.1	-1.3	x	x	1.6	8123
COc1ccccc1N1CCN(Cc2ccc(Br)s2)CC1	-3.2	0.5	1.2	-0.5	0.6	20319*
CCn1c(=N)n(CC(=O)OC)c2ccccc21	2.3	-2.2	55.9*	-0.3	-11.0	4374
COc1cccc(OCc2cc(C(=O)N(C)Cc3nc4ccccc4[nH]3)no2)c1	-1.1	0.4	51.3*	-3.5	-2.9	5522
O=C(NCc1ccc(F)cc1)c1cccc2c1C(=O)c1ccc(N3CCC(Cc4ccccc4)CC3)cc1S2(=O)=O	33.1*	19.4	x	x	23.4	8272
CCc1nc(Nc2ccccc2)c2oc3ccccc3c2n1	-1.6	u	20.2	1.2	3.0	19756*
COc1ccc(Cc2nnc(NC(=O)CS(=O)(=O)Cc3ccccc3)s2)cc1	-1.2	0.3	13.7	3.5	4.3	5432
SMILES	Anthrax LF inh2	BoNT A protease	VHR inh abs	3CLpro inhibitor	BoNT F protease	Bead autofluor
COc1ccc(CC(=O)NCc2ccccc2)cc1OC	-2.1	-0.6	19.3	-0.7	u	4181
CCCOc1ccc(CSc2nc3ccccc3[nH]2)cc1	-4.6	u	20.5	1.9	2.9	22003*
CCCn1c(N)c(Sc2ccccc2[N+](=O)[O-])c(=O)n(CCC)c1=O	11.7	-1.8	22.4	-6.7	-2.0	3535
Cc1cccc(C)c1NC(=O)COC(=O)[C@@H]1CCCN1C(=O)c1cccs1	-8.2	-0.6	x	x	-7.8	4256
COc1ccc(C(=O)Nc2nc3nccc(-c4ccccc4)n3n2)cc1	1.1	-0.1	8.5	-2.6	-1.2	2002
CC1(C)CC(=O)C(C=NCCN2CCN(C(=O)CC3CCCC3)CC2)=C(O)C1	-4.0	0.5	13.6	5.3	-2.7	3069
CC1=C(C(=O)Nc2ccccn2)C(c2ccc(Cl)cc2)NC(=S)N1 (stereo not given)	-2.0	-0.3	8.2	1.4	-2.1	4490
CCCn1c(SCC(=O)c2cc(OC)ccc2OC)nc2c1c(=O)n(C)c(=O)n2C	-1.4	-1.7	-6.5	0.8	-2.4	21330*
Cc1cc(C(=O)Nc2cccc(C(=O)O)c2)c(C)o1	0.3	u	10.4	1.7	2.7	22853*
O=S(=O)(c1ccc(Br)cc1F)N1CCC(O)CC1	0.2	-0.2	x	x	-2.5	3404
CCCCn1c(SCC(=O)Nc2ccc(NC(C)=O)cc2)nc2ccccc2c1=O	10.5	1.5	31.2	6.0	12.8	3719
CNC(=O)COc1ccc(S(=O)(=O)Nc2ccc(C)cc2)cc1	-1.5	-0.6	17.5	0.1	3.4	4120
CN(C)c1ccc(-c2sc(Nc3ccccc3)n[n+]2-c2ccc(F)cc2)cc1	25.6	8.2	-14.4	-3.5	9.5	10058
COc1cccc(/C=N/Nc2ncnc(N)c2[N+](=O)[O-])c1OC	1.9	4.7	-14.7	-5.6	8.2	21088*
COCCC(=O)N1CCC(Oc2ccc(C(=O)N3CCCCCC3)cc2)CC1	-1.8	-2.3	-14.6	-3.3	-7.1	5552
O=C1NC(NS(=O)(=O)c2ccccc2)(C(F)(F)F)C(=O)N1Cc1ccccc1 (stereo not given)	3.8	-2.9	5.3	-1.4	2.1	6036
COc1cc(C(=O)Nc2cc3c(cc2N2CCCCC2)n(C)c(=O)n3C)cc(OC)c1OC	x	x	-25.6	-0.4	x	x
C=CCn1c(O)c(N=NC(=S)Nc2ccc(OC)c(Cl)c2)c2ccccc21	30.4*	29.3	-8.5	4.9	5.8	8602
COc1ccc(/C=C/C(=O)N(CC(C)C)CC(C)C)cc1Br	-3.4	u	2.6	-0.1	2.8	21487*
COc1ccc(/C=N/Nc2nc(-c3ccc(C)cc3)c(NC(C)=O)s2)cc1OC	36.5*	2.9	0.0	2.1	u	4131
CCOC(=O)Nc1ccc(S(=O)(=O)NCCCN2CCOCC2)cc1	-3.4	-2.2	6.4	2.3	-3.3	17393*
Nc1ccccc1C(=O)NNc1ncc(C(F)(F)F)cc1Cl	-1.0	u	24.9	-2.0	-4.2	22928*
O=C1c2cc(S(=O)(=O)NCCCO)ccc2-c2ccc(S(=O)(=O)NCCCO)cc21	-1.3	2.6	-27.7	-0.6	1.2	21753*
Cc1ccc2nc(SCC(=O)c3ccc(Cl)s3)[nH]c2c1	-3.1	-0.1	17.8	-3.7	-1.5	19540*
CCCCn1c(SCC(=O)Nc2cc(C)on2)nc2ccccc2c1=O	-0.6	-1.8	-4.4	-1.8	-2.3	23871*
